The entries come from a sample that favours hits as a whole.
Giardia FBPA inh: blocks Giardia fructose-bisphosphate aldolase activity; A8B2U2; Potency, µM (series often up to 59.6 µM), inactives show at the highest dose activity, negative = inhibition, most hits filed as inhibitors; purified Giardia FBPA; 0.71% of 290,000 active; also: potency is read from the fitted curve at half-maximal effect; % is scaled to controls: 0 for no effect and ±100 for the full control effect; nearly all actives have a fitted effect of over 55% in size
Target sequence (A8B2U2 whole entry, looked up): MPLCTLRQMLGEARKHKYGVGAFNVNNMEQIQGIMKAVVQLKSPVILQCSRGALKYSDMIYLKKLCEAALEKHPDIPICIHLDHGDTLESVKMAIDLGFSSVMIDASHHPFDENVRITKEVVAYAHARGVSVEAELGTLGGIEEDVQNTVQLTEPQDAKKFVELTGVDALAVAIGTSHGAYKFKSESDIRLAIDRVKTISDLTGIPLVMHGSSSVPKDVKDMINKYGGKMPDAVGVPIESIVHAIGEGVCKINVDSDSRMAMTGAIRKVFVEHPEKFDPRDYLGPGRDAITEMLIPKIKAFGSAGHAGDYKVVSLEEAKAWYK
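40 nM FBPA preincubated 10 min at RT with compound (up to 57.5 uM final), then substrate plus GAPDH/TPI/NAD/arsenate coupling and diaphorase/resazurin added. Fluorescence read after 20 min at RT, 525/598 nm.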
LmPK inhibitor: inhibitors of Leishmania mexicana pyruvate kinase | Potency, µM (top dose mostly 57.5 µM), without a hit: at the top dose activity change, negative = inhibition, most hits filed as inhibitors | purified LmPK, Kinase-Glo ATP luminescence, 1 h | 0.37% of 290,000 active; also: potency is read from the fitted curve at half-maximal effect; % is scaled to controls: 0 for no effect and ±100 for the full control effect
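In 50 mM imidazole pH 7.2 with 7 mM MgCl2, LmPK (0.1 nM) turned over PEP (0.5 mM) and ADP (0.1 mM) for 1 h at room temperature. Luciferase read-out of ATP.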
TbPYK inhibitor: T. brucei pyruvate kinase inhibition. TbPYK enzyme, Kinase-Glo Plus ATP luminescence, 45 min. Q57TT1. AID 624173. Potency, µM (series often up to 76.8 µM), for inactives: top-dose activity, negative = inhibition, most hits filed as inhibitors. 0.12% of 410,000 active; also: potency is read from the fitted curve at half-maximal effect; % is scaled to controls: 0 for no effect and ±100 for the full control effect; nearly all actives have a fitted effect of over 50% in size
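Screened from lowest to highest concentration, compounds were pinned into TbPYK/substrate mixtures, and ADP (130 uM final) was added. Plates sat at room temperature for 45 min prior to Kinase-Glo Plus detection by luminescence.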
RE007 growth inh: less growth of the S. pombe RE007 Vpr strain; Potency, µM (highest dose often 92.2 µM), for inactives: at the highest dose activity change, negative = less growth, actives largely listed as inhibitors; 0.21% of 360,000 active; S. pombe RE007 Vpr strain, BacTiter-Glo ATP luminescence, 24 h; AID 651644; active = well fitted falling curve with a large enough effect; inconclusive = small, poorly fitted or top-dose-only effect; inactive = no such curve, though single readings can be large or run the other way; also: potency is read from the fitted curve at half-maximal effect; % is scaled to controls: 0 for no effect and ±100 for the full control effect; nearly all actives have a fitted effect of over 50% in size
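Fission yeast strain RE007, carrying one chromosomally integrated HIV-1 vpr copy, was seeded at OD 0.01 in PMG+AL medium with 23 nL pinned compound. After 24 h at 30 °C and 99% humidity, viability was read by BacTiter-Glo luminescence.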
Cycloheximide cs: affects cycloheximide protein synthesis inhibition readout, counter-screen | AID 2314 | 12% of 300,000 active | cell reporter, cycloheximide protein synthesis inhibition counterscreen | max response, %; in the data active = max response mostly above about 13%, no sharp cut-off; inactive = mostly below about 14%; also: read at 38.3 µM for the half of the compounds with a filed dose; 0% is about no effect
Shiga inhibitor: Shiga toxin inhibition; Vero cells, Shiga toxin protein synthesis inhibition reporter; inhibition, % at 38.7 µM; 9.2% of 290,000 active; AID 2315; in the data active = inhibition mostly above about 28%, no sharp cut-off; inactive = mostly below about 43%; also: 0% is about no effect
* marks the source's active call; other numbers are inactive results; u = inconclusive; x = not tested or not shown; [ ] = another dose, or the depositor's remark. Unless noted, calls follow the shape of the dose curve; as a rule, active = well fitted curve in the direction sought with a large enough effect; inconclusive = small, poorly fitted or top-dose-only effect, or another doubt; inactive = no such curve, though single readings can be large; an effect the other way counts as inactive or inconclusive.

SMILES	Giardia FBPA inh	LmPK inhibitor	TbPYK inhibitor	RE007 growth inh	Cycloheximide cs	Shiga inhibitor
CC(=O)c1ccc(NCC2COc3ccccc3O2)c([N+](=O)[O-])c1 (configuration not stated)	-1.1%	0.7%	-4.0%	-2.1%	30.6*	56.7*
O=C1C2C(C(=O)N1/N=C/c1cccc([N+](=O)[O-])c1)C1C=CC2C12CC2 (configuration not stated)	2.5%	-0.9%	-7.4%	8.1%	51.8*	74.6*
Cc1ccccc1C(=O)Nc1nnc(SCC(=O)NCc2ccco2)s1	x	-1.8%	-5.4%	-0.6%	20.8*	71.9*
Cc1cc(Cl)ccc1OCC(=O)Nc1ccncc1	-1.1%	-0.1%	-20.6%	-7.7%	27.0*	x
CCOC(=O)c1cnc2oc3ccccc3n2c1=O	5.0%	-2.3%	-2.1%	-19.8%	57.6*	x
Cc1cc(C(=O)CN2C(=O)c3ccccc3S2(=O)=O)c(C)n1-c1ccccc1	-2.2%	-1.8%	1.0%	-4.2%	0.5	-16.8
COc1ccc(/C=N/N=C(/N)N[N+](=O)[O-])c(OC)c1	8.0%	-0.1%	-3.9%	5.0%	28.9*	28.9*
Cc1ccc(/C=C2\SC(=S)N(CCC(=O)NCCCN3CCOCC3)C2=O)cc1	-3.1%	1.4%	2.0%	1.8%	13.6	25.0
CCC[C@]1(CCc2ccccc2)CC(O)=C([C@H](CC)c2cccc(NS(=O)(=O)c3ccc(C(F)(F)F)cn3)c2)C(=O)O1	x	x	3.7%	x	x	x
O=C(Nc1ccccc1[N+](=O)[O-])c1cncc(Br)c1	1.0%	3.6%	1.4%	-8.1%	27.6*	45.8
COc1ccc(-c2cnn3c(N)c(S(=O)(=O)C(C)(C)C)cnc23)cc1	-12.2%	3.0%	-21.1%	3.2%	31.6*	40.3
COC(=O)N1CCC2(CC1)CN(c1ccccc1)C2	-3.7%	x	4.1%	x	x	x
Cc1ccc(NP(=O)(Nc2ccc(C)cc2)Oc2ccccc2)cc1	-3.4%	0.3%	2.4%	17.4%	23.7*	20.2
Cc1ccsc1CCN1C(=O)N(c2ccccc2)C(=O)C1CC(=O)Nc1ccc(Cl)cc1 (configuration not stated)	x	x	-7.8%	x	x	x
Cc1c(C)n(CCCN(C)C)c2ncnc(Nc3ccc(F)cc3)c12	3.8%	-0.4%	5.7%	-11.5%	6.6	-3.1
CC(Sc1nc2ccccc2[nH]1)C(=O)O (configuration not stated)	-8.5%	4.8%	-0.7%	2.6%	-2.5	-15.0
O=C(Nc1ccc(O)c2c(=O)cc(-c3ccccc3Cl)oc12)c1cc(Cl)cc(Cl)c1	7.2%	x	x	x	-2.3	-6.5
O=c1c2ccccc2nc(N/N=C/c2c(O)ccc3ccccc23)n1O	u	2.6%	-11.8%	-12.0%	39.9*	52.5*
COc1ccc(-c2c3c(=O)n(C)c(=O)n(C)c3cn2Cc2cccnc2)cc1	-25.1%	3.2%	0.4%	-17.2%	17.1*	125.6*
Nc1ccc2nc(-c3ccccc3)cnc2c1	x	x	-9.4%	-16.9%	x	x
COc1ccc2c(c1)O[C@H](c1ccc3c(c1)OCO3)[C@@H](OC(=O)Nc1ccc(OC(F)F)cc1)C2=O	-3.1%	x	x	x	x	x
CCOC(=O)N1CCN(C(=O)CSCC(=O)Nc2nc(-c3ccccc3)cs2)CC1	0.0%	1.4%	-6.0%	-18.9%	-2.4	30.1*
CCc1ccc(OCCNC(=O)c2ccco2)cc1	6.7%	-0.1%	-0.7%	-29.3%	34.4*	51.9*
Brc1ccc(-c2csc(/N=C/N3CCOCC3)n2)cc1	-2.0%	-4.7%	1.2%	-19.1%	35.7*	49.1
O=S(=O)(Nc1cccc(-c2cn3ccsc3n2)c1)c1ccc(F)cc1	1.9%	6.0%	-20.1%	-3.3%	25.4*	105.9*
SMILES	Giardia FBPA inh	LmPK inhibitor	TbPYK inhibitor	RE007 growth inh	Cycloheximide cs	Shiga inhibitor
C=CCn1c(Cc2cccs2)nnc1SCC(=O)c1ccc(F)cc1	2.6%	1.6%	-26.6%	-2.0%	14.5*	29.0
C(=N\n1cnnc1)/c1cn(-c2cccs2)nc1-c1ccccc1	-0.5%	2.6%	1.9%	5.2%	37.1*	65.8*
Cc1cc(C(=O)COC(=O)CC2Sc3ccccc3NC2=O)c(C)n1-c1ccc(Br)cc1 (configuration not stated)	-4.1%	2.3%	-4.2%	-18.2%	25.7	42.0
CCCOc1ccc(NC(=O)CC2C(=O)N(c3ccccc3)C(=O)N2CCC(C)C)cc1 (configuration not stated)	x	x	-6.4%	x	x	x
CC(C)(C)C(=O)Nc1nc2c(s1)CN(Cc1ccccc1)CC2	-22.2%	2.2%	2.2%	-3.5%	44.1*	67.2*
CCOC(=O)c1sc2ncn(CC(=O)Nc3ccc(F)cc3F)c(=O)c2c1C	x	x	-8.4%	x	x	x
c1ccc2c(c1)Nc1nccnc1S2	u	2.6%	u	-4.4%	27.8*	128.2*
CSc1nc(N)c2ncn([C@H]3O[C@H](COP(=O)(O)OP(=O)(O)O)[C@@H](O)[C@@H]3O)c2n1	7.7%	x	x	x	x	x
O=CCCCC=O	x	x	2.5%	x	x	x
CCOc1cc(/C=N/N=C(N)N)ccc1OCc1ccc(Cl)cc1	1.8%	-4.8%	-3.7%	15.0%	-11.7	-22.6
COc1ccc(CC(=O)c2ccc(OC3OC(CO)C(O)C(O)C3O)cc2O)cc1 (configuration not stated)	-2.0%	-0.2%	0.2%	-3.3%	13.9*	84.3*
COc1cc(OC)cc(-c2nnc3n2N=C(c2ccc(OC)c(OC)c2)CS3)c1	3.0%	x	x	x	-11.7	-5.5
CC1CCC(N2CC(=O)N(C3CCCC3)C(c3ccc(Cl)cc3)C2=O)CC1 (configuration not stated)	x	x	0.0%	x	x	x
COc1cc(/C=N/OCC(=O)NC2CCCCC2)ccc1OCc1ccccc1	0.9%	-0.7%	-7.5%	10.8%	54.6*	152.2*
N[C@@H](C(=O)O)c1ccc(C(=O)O)cc1	-0.1%	x	x	x	x	x
CCN(CC)S(=O)(=O)c1ccc(NC(=O)c2cc3ccc4cccnc4c3[nH]2)cc1	x	x	-10.7%	x	x	x
COc1ccc(C2CC(c3ccccc3OC(C)=O)=NN2C(=O)/C=C/c2ccccc2)cc1 (configuration not stated)	2.8%	-3.4%	1.2%	-13.3%	9.1	8.2
O=[N+]([O-])c1ccc(NC(=S)N2CCc3ccccc32)cc1	x	-5.2%	-11.6%	-5.9%	29.3	41.9*
COc1ccc2c(CCNC(=O)c3ccco3)c[nH]c2c1	-17.7%	0.8%	-5.7%	-23.0%	49.1*	62.9*
CCOc1cc(Cl)c(NC(=O)c2ccco2)cc1OCC	3.6%	-4.1%	1.6%	-8.3%	-1.7	5.6
CCOCCCNC(=O)C(c1ccc(C)cc1)N(Cc1ccc2c(c1)OCO2)C(=O)c1ccccc1O (configuration not stated)	x	x	-5.4%	x	x	x
c1ccn2c(SCc3cn4ccsc4n3)nnc2c1	-0.6%	-7.0%	-6.0%	0.2%	40.4*	54.1*
O=C(O)c1ccc(C=NN2CCCCCC2)cc1	x	x	-0.9%	3.9%	x	x
COc1cc2nc(N(CCN(C)C)C(=O)c3ccc(S(=O)(=O)N(C)CC4CCCO4)cc3)sc2cc1OC (configuration not stated)	-26.8%	3.7%	-12.6%	-8.5%	-1.7	-6.3

Screening data from PubChem BioAssay.
